Here are results for 20 compounds from PubChem BioAssay.

Unmarked numbers belong to inactive results. For some of these results: Potency and affinity values are given separately. Calls of active or inactive are those of the source. Unless noted, how the calls were made is not given here.

The nature of assay [1]: antimalarial activity against Dd2 strain (AID 2302;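 active means growth inhibition above 50% at the single 2 µM test dose, taken to imply half-maximal potency below 2 µM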;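 further: 0% = DMSO untreated growth and 100% = chloroquine plus artemisinin killed control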). The note with it: P. falciparum Dd2 in RBCs, LDH growth readout, 72 h; at 2 µM; stronger effect = higher value.
Assay [2] in a line: HepG2 cytotoxicity, primary screen, cytotoxicity control for P. falciparum antimalarial project, cell-based, ATP luminescence (AID 2303;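 active means inhibition above 50%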;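 further: 0% = DMSO wells and 100% = digitonin-killed cells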). The note with it: HepG2 viability, 24-48 h, at 10 µM, stronger effect = higher value.
Assay [3] deals with L-lactate dehydrogenase (Plasmodium falciparum (isolate CDC / Honduras)) (UniProt Q27743). The experiment in a line: PfLDH activity inhibition – cell lysate, 3D7 strain, counter-screen for P. falciparum growth inhibition project (AID 2304).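 Further: 0% = vehicle and 100% = reference inhibitor.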 As to conditions: P. falciparum 3D7 crude extract, LDH APAD/NBT absorbance; at 2 µM; stronger effect = higher value.
Chain of L-lactate dehydrogenase (Plasmodium falciparum (isolate CDC / Honduras)) (Q27743 whole entry, looked up): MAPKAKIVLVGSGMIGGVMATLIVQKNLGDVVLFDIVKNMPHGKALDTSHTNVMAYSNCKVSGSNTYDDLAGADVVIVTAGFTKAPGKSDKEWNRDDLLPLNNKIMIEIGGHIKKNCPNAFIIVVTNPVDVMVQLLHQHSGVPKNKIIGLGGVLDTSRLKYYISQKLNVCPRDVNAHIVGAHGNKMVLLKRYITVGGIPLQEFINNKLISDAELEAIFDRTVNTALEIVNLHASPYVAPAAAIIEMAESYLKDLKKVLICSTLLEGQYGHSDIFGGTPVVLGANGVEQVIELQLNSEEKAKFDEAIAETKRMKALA
Assay [4] is described as follows: inhibition of 3D7 malaria parasite growth – strain 3D7 (AID 2306).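 Further: 0% = DMSO wells and 100% = chloroquine plus artemisinin control wells.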 The note with it: P. falciparum 3D7 erythrocytic growth, LDH absorbance, 72 h; at 2 µM; stronger effect = higher value.
Assay [5] addresses Calcium-dependent protein kinase 1 (Plasmodium falciparum (isolate 3D7)) (UniProt P62344). Nature of the assay: PfCDPK1 kinase inhibitors, biochemical, TCAMS library (AID 1159585; cut-off not given, nearly all actives have IC50 up to about 0.98 µM;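 further: inhibitors leave more ATP so luminescence rises with inhibition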). As to conditions: recombinant PfCDPK1, Kinase-Glo ATP depletion luminescence.
In assay [6] the target is Plasmodium falciparum protein kinase 6 (PK6, PF3D7_1337100) (UniProt Q8IDW1). Nature of the assay: PfPK6 kinase inhibitors, biochemical, TCAMS library (AID 1159586). The note with it: recombinant PfPK6, Kinase-Glo ATP depletion luminescence.
Chain of Plasmodium falciparum protein kinase 6 (PK6, PF3D7_1337100) (Q8IDW1 1-305): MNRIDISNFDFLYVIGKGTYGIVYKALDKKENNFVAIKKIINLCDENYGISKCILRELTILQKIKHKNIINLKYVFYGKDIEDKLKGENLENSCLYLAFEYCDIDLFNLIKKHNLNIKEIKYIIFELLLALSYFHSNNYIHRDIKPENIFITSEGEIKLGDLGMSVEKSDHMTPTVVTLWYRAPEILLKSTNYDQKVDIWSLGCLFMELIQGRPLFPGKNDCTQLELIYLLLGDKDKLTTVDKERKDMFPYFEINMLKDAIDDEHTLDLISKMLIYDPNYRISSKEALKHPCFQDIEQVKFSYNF
The target of assay [7] is Protein kinase 7 (PK7), Plasmodium falciparum 3D7 (PF3D7_0213400) (UniProt Q7YTF7). Nature of the assay: inhibition of Plasmodium PK7 catalytic activity – biochemical, TCAMS antimalarial set, Kinase-Glo luminescence (AID 1159587). The note with it: recombinant PfPK7, Kinase-Glo ATP depletion luminescence.
Chain of Protein kinase 7 (PK7), Plasmodium falciparum 3D7 (PF3D7_0213400) (Q7YTF7 1-343): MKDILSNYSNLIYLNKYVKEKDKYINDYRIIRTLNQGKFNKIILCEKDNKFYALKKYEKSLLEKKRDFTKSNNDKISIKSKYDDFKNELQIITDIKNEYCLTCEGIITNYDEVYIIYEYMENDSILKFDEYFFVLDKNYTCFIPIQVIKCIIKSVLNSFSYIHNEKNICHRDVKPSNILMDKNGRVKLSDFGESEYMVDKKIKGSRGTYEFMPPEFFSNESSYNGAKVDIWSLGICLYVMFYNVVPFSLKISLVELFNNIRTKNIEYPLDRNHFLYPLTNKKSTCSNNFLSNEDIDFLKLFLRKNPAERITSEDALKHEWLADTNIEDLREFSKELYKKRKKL
The target in assay [8] is Calcium-dependent protein kinase 4 (Plasmodium falciparum (isolate 3D7)) (UniProt Q8IBS5). The experiment in a line: PfCDPK4 kinase inhibitors, biochemical, TCAMS library (AID 1159588; cut-off not given, nearly all actives have IC50 up to about 0.91 µM). The note with it: recombinant PfCDPK4, Kinase-Glo ATP depletion luminescence.
Chain of Calcium-dependent protein kinase 4 (Plasmodium falciparum (isolate 3D7)) (Q8IBS5 whole entry, looked up): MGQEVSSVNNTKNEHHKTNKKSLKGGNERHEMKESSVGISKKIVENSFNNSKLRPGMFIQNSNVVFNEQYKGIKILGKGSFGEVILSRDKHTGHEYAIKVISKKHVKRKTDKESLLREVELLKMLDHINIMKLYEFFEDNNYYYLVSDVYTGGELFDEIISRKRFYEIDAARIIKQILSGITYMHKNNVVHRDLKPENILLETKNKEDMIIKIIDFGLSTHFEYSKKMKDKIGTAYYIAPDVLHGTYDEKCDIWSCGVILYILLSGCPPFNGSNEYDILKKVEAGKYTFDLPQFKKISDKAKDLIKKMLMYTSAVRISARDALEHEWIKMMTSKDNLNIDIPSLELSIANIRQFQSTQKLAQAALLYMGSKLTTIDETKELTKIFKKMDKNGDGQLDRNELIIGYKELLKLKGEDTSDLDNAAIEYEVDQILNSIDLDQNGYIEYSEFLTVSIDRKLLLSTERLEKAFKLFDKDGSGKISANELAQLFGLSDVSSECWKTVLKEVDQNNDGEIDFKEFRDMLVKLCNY

Chain of Calcium-dependent protein kinase 1 (Plasmodium falciparum (isolate 3D7)) (P62344 whole entry, looked up): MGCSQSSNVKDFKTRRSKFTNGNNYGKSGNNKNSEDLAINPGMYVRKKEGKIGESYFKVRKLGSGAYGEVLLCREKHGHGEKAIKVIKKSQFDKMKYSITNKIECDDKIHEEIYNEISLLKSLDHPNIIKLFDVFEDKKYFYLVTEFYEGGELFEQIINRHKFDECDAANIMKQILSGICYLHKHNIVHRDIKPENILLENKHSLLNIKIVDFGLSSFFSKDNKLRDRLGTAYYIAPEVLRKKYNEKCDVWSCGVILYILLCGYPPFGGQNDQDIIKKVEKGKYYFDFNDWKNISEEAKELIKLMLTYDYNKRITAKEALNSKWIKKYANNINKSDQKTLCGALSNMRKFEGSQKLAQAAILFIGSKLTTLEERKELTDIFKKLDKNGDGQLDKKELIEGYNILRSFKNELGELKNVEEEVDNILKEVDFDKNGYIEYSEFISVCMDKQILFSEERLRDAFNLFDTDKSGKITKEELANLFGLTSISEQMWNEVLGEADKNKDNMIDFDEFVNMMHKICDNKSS

Regarding `CC(=NNC(=S)NC(C)(C)C)c1ccccn1`, the growth inhibition was 100% (active) in assay [1] and 99% (active) in assay [4]. Besides, the values for the inhibition in assay [2] and in assay [3] were 63% (active) and -3%, respectively. The result in assay [5], in assay [6], in assay [7] and in assay [8] was inactive.

In the case of `Cc1ccc(NC(=O)Nc2ccc(I)c(OCCN(C)C)c2)cc1Cl`, the figures for the growth inhibition in assay [1] and in assay [4] were 22% and 98% (active), respectively. In addition, the values for the inhibition in assay [2] and in assay [3] were 11% and -4%, respectively. For the same compound, the outcome in assay [5], in assay [6], in assay [7] and in assay [8] was inactive.

For `Clc1ccc2c(NCCCCCCCCNc3ccnc4cc(Cl)ccc34)ccnc2c1`, the growth inhibition in assay [1] was 96% (active); in assay [4] it was 99% (active). Besides, the figures for the inhibition in assay [2] and in assay [3] were 2% and 4%, respectively. For the same compound, the result in assay [5], in assay [6], in assay [7] and in assay [8] was inactive.

As for `CCCN(CCC)CCCN(CCCN(CCC)CCC)c1cc(C)nc(Nc2ccc3cc(Br)ccc3c2)n1`, the growth inhibition was 99% (active) in assay [1] and 98% (active) in assay [4]. The inhibition in assay [2] is 99% (active); in assay [3], 1%. Further, the outcome in assay [5], in assay [6], in assay [7] and in assay [8] was inactive.

As to `Fc1cc(CN2CCCC2)ccc1OCCCN1CCN(c2cccc(Cl)c2Cl)CC1`, the figures for the growth inhibition in assay [1] and in assay [4] were 15% and 82% (active), respectively. Also, the inhibition in assay [2] is 67% (active); in assay [3], -1%. Besides, the result in assay [5], in assay [6], in assay [7] and in assay [8] was inactive.

`N#CCCN1CCN(Cc2cccc(-c3ccc(-c4nc5ccccc5[nH]4)s3)c2)CC1`: the values for the growth inhibition in assay [1] and in assay [4] were 8% and 96% (active), respectively. For the same compound, the inhibition was 48% in assay [2] and -4% in assay [3]. The result in assay [5], in assay [6], in assay [7] and in assay [8] was inactive.

For the compound `c1ccc2c(c1)ncc1c3ccccc3[nH]c21`, the growth inhibition in assay [1] was 36%; in assay [4], 95% (active). The figures for the inhibition in assay [2] and in assay [3] were -1% and -6%, respectively. Also, the outcome in assay [5], in assay [6], in assay [7] and in assay [8] was inactive.

For the compound `O=[N+]([O-])c1ccccc1C=NNc1ccnc2ccc(C(F)(F)F)cc12`, the growth inhibition in assay [1] was 36%; in assay [4], 100% (active). Moreover, the figures for the inhibition in assay [2] and in assay [3] were 6% and -3%, respectively. Also, the result in assay [5], in assay [6], in assay [7] and in assay [8] was inactive.

Regarding `CNCCNCc1ccc(-c2ccc(-c3nc4ccccc4[nH]3)s2)cc1`, the growth inhibition in assay [1] was 15%; in assay [4], 99% (active). The inhibition in assay [2] was 11%; in assay [3] it was 5%. The outcome in assay [5], in assay [6], in assay [7] and in assay [8] was inactive.

For `CCOc1ccccc1CCNCC1CCN(CC2CCCCC2)CC1`, the growth inhibition in assay [1] is 59% (active); in assay [4], 84% (active). Besides, the inhibition in assay [2] is 35%; in assay [3], -1%. In addition, the outcome in assay [5], in assay [6], in assay [7] and in assay [8] was inactive.

Turning to `CC(C)n1c(C2CCN(CC3CCN(C(=O)/C=C/c4ccc(Cl)c(Cl)c4)CC3)CC2)nc2ccccc21`, the growth inhibition was 7% in assay [1] and 94% (active) in assay [4]. In addition, the inhibition in assay [2] was 36%; in assay [3] it was 2%. Also, the outcome in assay [5], in assay [6], in assay [7] and in assay [8] was inactive.

Consider `O=C(/C=C/c1ccc(Cl)c(Cl)c1)N1CCC(CN2CCC(Cc3c[nH]c4ccccc34)CC2)CC1`, for which the growth inhibition in assay [1] is 13%; in assay [4], 98% (active). In addition, the results for the inhibition in assay [2] and in assay [3] were 24% and 1%, respectively. Also, the result in assay [5], in assay [6], in assay [7] and in assay [8] was inactive.

For the compound `O=C1c2ccccc2C(=O)N1c1ccc(S(=O)(=O)N2CCOCC2)cc1`, the growth inhibition is -1% in assay [1] and 94% (active) in assay [4]. The inhibition in assay [2] is -1%; in assay [3] it was 3%. The outcome in assay [5], in assay [6], in assay [7] and in assay [8] was inactive.

For `Cc1ccc(CCC(C)NCC(O)c2cccc(Cl)c2)cc1` (stereo not given), the growth inhibition in assay [1] and in assay [4] was 97% (active) in each case. For the same compound, the inhibition in assay [2] is 2%; in assay [3] it was -4%. The outcome in assay [5], in assay [6], in assay [7] and in assay [8] was inactive.

For the compound `CN(CCCc1c[nH]c2ccccc12)CC1CCN(C(=O)/C=C/c2ccc(Cl)c(Cl)c2)CC1`, the growth inhibition was 25% in assay [1] and 99% (active) in assay [4]. The inhibition in assay [2] is 37%; in assay [3], -1%. The outcome in assay [5], in assay [6], in assay [7] and in assay [8] was inactive.

Regarding `COc1ccc(NC(=O)Nc2cc(C)nc3cccnc23)cc1Cn1ccnc1`, the growth inhibition in assay [1] was 41%; in assay [4], 100% (active). For the same compound, the values for the inhibition in assay [2] and in assay [3] were 12% and -3%, respectively. Also, the result in assay [5], in assay [6], in assay [7] and in assay [8] was inactive.

As to `Clc1ccc(-c2cc(-c3csc(Nc4ccncc4)n3)on2)cc1`, the values for the growth inhibition in assay [1] and in assay [4] were 99% (active) and 100% (active), respectively. Besides, the inhibition in assay [2] was 1%; in assay [3], 3%. Further, the result in assay [5], in assay [6], in assay [7] and in assay [8] was inactive.

`C[C@H](Cc1ccc(OCCCCCCOc2ccc(C[C@@H](C)NC[C@H](O)c3cccc(Cl)c3)cc2)cc1)NC[C@H](O)c1cccc(Cl)c1`: the growth inhibition in assay [1] and in assay [4] was 99% (active) each time. For the same compound, the results for the inhibition in assay [2] and in assay [3] were 99% (active) and 3%, respectively. Besides, the outcome in assay [5], in assay [6], in assay [7] and in assay [8] was inactive.

In the case of `CC1CN(Cc2csc(Nc3ccccc3)n2)CC(C)O1` (stereo not given), the growth inhibition in assay [1] is 81% (active); in assay [4], 91% (active). Also, the inhibition is 4% in assay [2] and 0% in assay [3]. For the same compound, the outcome in assay [5], in assay [6], in assay [7] and in assay [8] was inactive.

Turning to `COc1ccc2nccc(N3CCC(SCCNS(=O)(=O)c4ccc5c(c4)NC(=O)CS5)C3)c2n1` (stereo not given), the growth inhibition in assay [1] is 17%; in assay [4] it was 99% (active). Besides, the inhibition in assay [2] was 20%; in assay [3] it was -5%. The outcome in assay [5], in assay [6], in assay [7] and in assay [8] was inactive.
